Results filed as inconclusive are left out. The source made the active and inactive calls. Calls follow the shape of the dose curve; as a rule, active = well fitted curve in the direction sought with a large enough effect; inconclusive = small, poorly fitted or top-dose-only effect, or another doubt; inactive = no such curve, though single readings can be large; an effect the other way counts as inactive or inconclusive. Where a SMILES comes first, the peptide text is derived from it. The star is where a group is joined. PhAc = O=C(Cc1ccccc1)*
Molecular target: Cytochrome P450 3A7 (Homo sapiens) (UniProt P24462)
Sequence (P24462 whole entry, looked up): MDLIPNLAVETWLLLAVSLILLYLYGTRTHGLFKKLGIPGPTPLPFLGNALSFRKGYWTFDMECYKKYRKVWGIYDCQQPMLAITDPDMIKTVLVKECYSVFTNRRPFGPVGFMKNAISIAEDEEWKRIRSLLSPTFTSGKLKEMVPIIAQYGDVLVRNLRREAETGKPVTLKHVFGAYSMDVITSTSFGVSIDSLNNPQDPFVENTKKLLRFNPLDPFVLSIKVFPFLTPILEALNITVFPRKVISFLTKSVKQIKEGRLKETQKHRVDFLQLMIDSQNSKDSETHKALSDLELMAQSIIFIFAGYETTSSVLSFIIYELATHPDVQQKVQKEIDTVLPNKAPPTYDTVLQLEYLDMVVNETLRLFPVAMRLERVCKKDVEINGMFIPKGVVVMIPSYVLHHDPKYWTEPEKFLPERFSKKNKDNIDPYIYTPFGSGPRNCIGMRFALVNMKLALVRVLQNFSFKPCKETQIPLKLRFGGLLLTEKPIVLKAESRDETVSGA
Test: Cytochrome P450 family 3 subfamily A member 7 (CYP3A7) small molecule antagonists: luciferase biochemical qHTS assay (AID 1963596); as to activity change, negative = inhibition: % is scaled to controls: 0 for no effect and ±100 for the full control effect
Settings: P450-Glo CYP3A7 enzyme luminescence, 1 h; series mostly up to 57.4 µM; activity change, negative = inhibition: at the top concentration
Summary of the method: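 Luminescence from luciferin released by CYP3A7 from a proluciferin substrate, read 20 min after detection reagent. Compound and enzyme-substrate mix sat 10 min before NADPH regeneration solution; reaction ran 1 h at room temperature.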
Also: nearly all actives have a fitted effect of over 40% in size.
Potency is read from the fitted curve at half-maximal effect.

SMILES | activity change, negative = inhibition | Potency
Cc1ccc(S(=O)(=O)Nc2nc3n(n2)C(c2ccc(F)cc2)C=C(c2ccccc2)N3)cc1 (centres undefined) | 15.7% (inactive) | 
CCOc1ccc(NC(=S)N2CCC(C(O)(c3ccccc3)c3ccccc3)CC2)cc1 | -17.4% (inactive) | 
Cc1cc(CC(=O)O)n(C)c1C(=O)c1ccc(Cl)cc1 | 0.803% (inactive) | 
CCCCOC(=O)NC(=O)C1c2ccccc2Oc2ccccc21 | 1.46% (inactive) | 
C[C@@H]1C[C@H](C)CN(CCC(=O)Nc2ccc(Br)cc2)C1 | -28.1% (inactive) | 
CCOC(=O)C(CCc1ccccc1)NC1CCCN2CCCC(C(=O)O)N2C1=O (centres undefined) | -11.2% (inactive) | 
COc1ccc(-c2ccc(-c3cn(C(=O)N4CCCCC4c4ccccc4)nn3)cc2)cc1 (centres undefined) | -11.4% (inactive) | 
C=CC(=O)N1CCN(C(=O)c2cc(-c3cc(Cl)ccc3Cl)c(Cl)cc2OC)CC1 | 17% (inactive) | 
Nc1nc(O)c(C2=C3C(=Nc4ccccc43)C(=O)NCC2)[nH]1 | -7.27% (inactive) | 
CN1CCC(Nc2nc(Nc3ccc(Oc4ccccc4)cc3)c3c(=O)[nH]cc(Br)c3n2)CC1 |  | 6.74 µM (active)
Cc1nnc(-c2ccc(-c3ccc(C(=O)Nc4ccc(O)c(N5CCN(C)CC5)c4)cc3)c(C)c2)o1 | -24% (inactive) | 
O=C(O)C[C@@H](NC(=O)c1cc(-c2ccc(-c3ccncc3)cc2)cs1)c1ccccc1 | 4.96% (inactive) | 
O=C1OC2(c3ccccc31)c1cc(Br)c(O)c(Br)c1Oc1c2cc(Br)c(O)c1Br |  | 19.5 µM (active)
COC(=O)C(CC1CCCC1)c1ccc(S(C)(=O)=O)cc1 (centres undefined) | -10.6% (inactive) | 
COc1ccc(CC(=O)Nc2c(C(=O)N3CCN(c4ccccc4F)CC3)oc3ccccc23)cc1OC | 0% (inactive) | 
CC1(C)CC(NC(=O)C(=O)Nc2ccc(Cl)cc2)CC(C)(C)N1 | 5.96% (inactive) | 
CN(CCCOc1ccc(Cc2ccccc2)cc1)CCC(=O)O | -9.69% (inactive) | 
CCOC(=O)CNC(=O)[C@@H]1CCCN1C(=O)Cc1ccccc1 (PhAc-Pro-Gly-OEt) | -27.5% (inactive) | 
N#Cc1c[nH]c2c(C(=O)N3CCN(CCc4ccc(F)cc4)CC3)cccc12 | -26.8% (inactive) | 
CC(C)(C)NS(=O)(=O)c1cncc(-c2cc(F)c3nc(N)nn3c2)c1 | -0.305% (inactive) | 

SMILES | activity change, negative = inhibition | Potency
COc1ccc(NC(=O)c2ccc(-c3ccc(C(N)=O)cc3C)cc2)cc1N1CCN(C)CC1 | -14.3% (inactive) | 
C[C@@H](Nc1cc(NS(=O)(=O)N2CCC2)nc(SCc2cccc(F)c2F)n1)[C@@H](O)CO | 0% (inactive) | 
c1ccc(-c2csc(N3CCOCC3)n2)cc1 | 0% (inactive) | 
c1ccc(-n2cnnn2)cc1 | 15.9% (inactive) | 
COc1ccc(C(=O)NCc2cc(C(C)C)no2)cc1OC1CCN(C)CC1 | 4.35% (inactive) | 
N#Cc1cccc(-c2nc(-c3cccnc3)no2)c1 | -18.7% [at 23.9 µM] (inactive) | 
CC(=O)NC[C@H]1CN(c2ccc(N3CCN(C(=O)CO)CC3)c(F)c2)C(=O)O1 | -0.16% (inactive) | 
O=C(O)Cc1cn(-c2ccccc2)nc1-c1ccc(Cl)cc1 | -3.33% (inactive) | 
O=C(O)Cc1ccc2oc(-c3ccc(NC(=O)/C=C/c4ccc(Br)cc4)c(F)c3)nc2c1 | -10.3% (inactive) | 
CC(=O)NCCCCCC(=O)O | 27.2% (inactive) | 
CCCCCCCC(=O)O | -6.09% (inactive) | 
CCC(C)(C)C1CCc2c(sc(NC(=O)c3ccc(Br)cc3)c2C#N)C1 (centres undefined) | 4.13% (inactive) | 
C[C@@H]([C@@H](O)c1ccc(O)cc1)N1CCC(O)(c2ccccc2)CC1 | 2.88% (inactive) | 
O=C1N=C(N2CCOCC2)CN1c1ccc(Cl)cc1 | 20% (inactive) | 
Cc1cccc(NC(=O)Cn2c(=O)n(Cc3ccc(C(=O)NCc4ccc5c(c4)OCO5)cc3)c(=O)c3ccccc32)c1 | 0.364% (inactive) | 
FCOC(C(F)(F)F)C(F)(F)F | -11.7% (inactive) | 
CCCCS(=O)(=O)NC(Cc1ccc(OCCCCC2CCNCC2)cc1)C(=O)O (centres undefined) | -3.86% (inactive) | 
O=c1c(-c2ccccc2)c1-c1ccccc1 | -21.6% (inactive) | 
CN(C)CC1CCOC1(c1ccccc1)c1ccccc1 (centres undefined) | 16.7% [at 23.9 µM] (inactive) | 
COc1cccc(-n2nc(C(=O)O)cc2-c2ccc(C3CCCCC3)c(Cl)c2)c1 | 0% (inactive) | 

System: not listed separately
Test: Viability qHTS for spleen associated tyrosine kinase inhibitor (SYKi) naive MV4-11 cells (AID 1963823)
Settings: MV4-11 AML viability, CellTiter-Glo luminescence, 72 h; series mostly up to 45 µM; viability (% of control): at the top concentration
Summary of the method: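 Read-out: CellTiter-Glo luminescence. Exposure: 72 hr, 37 C, 5% CO2, 95% humidity. Cells: MV4-11 without SYK inhibitor history, 500/well, qHTS format.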

SMILES | viability (% of control) | Potency
Cc1cc(CC(=O)O)n(C)c1C(=O)c1ccc(Cl)cc1 | 71.1% (inactive) | 
CCCCOC(=O)NC(=O)C1c2ccccc2Oc2ccccc21 | 60.3% (inactive) | 
C[C@@H]1C[C@H](C)CN(CCC(=O)Nc2ccc(Br)cc2)C1 | 58.8% (inactive) | 
COc1ccc(-c2ccc(-c3cn(C(=O)N4CCCCC4c4ccccc4)nn3)cc2)cc1 (centres undefined) | 84.6% (inactive) | 
C=CC(=O)N1CCN(C(=O)c2cc(-c3cc(Cl)ccc3Cl)c(Cl)cc2OC)CC1 |  | 8.2 µM (active)
Nc1nc(O)c(C2=C3C(=Nc4ccccc43)C(=O)NCC2)[nH]1 |  | 0.461 µM (active)
CN1CCC(Nc2nc(Nc3ccc(Oc4ccccc4)cc3)c3c(=O)[nH]cc(Br)c3n2)CC1 | 0.873% (inactive) | 
Cc1nnc(-c2ccc(-c3ccc(C(=O)Nc4ccc(O)c(N5CCN(C)CC5)c4)cc3)c(C)c2)o1 | 71.2% (inactive) | 
O=C(O)C[C@@H](NC(=O)c1cc(-c2ccc(-c3ccncc3)cc2)cs1)c1ccccc1 | 59.7% (inactive) | 
O=C1OC2(c3ccccc31)c1cc(Br)c(O)c(Br)c1Oc1c2cc(Br)c(O)c1Br | 66.7% (inactive) | 
COC(=O)C(CC1CCCC1)c1ccc(S(C)(=O)=O)cc1 (centres undefined) | 59% (inactive) | 
CC1(C)CC(NC(=O)C(=O)Nc2ccc(Cl)cc2)CC(C)(C)N1 | 69.9% (inactive) | 
CN(CCCOc1ccc(Cc2ccccc2)cc1)CCC(=O)O | 59.7% (inactive) | 
C[C@@H](Nc1cc(NS(=O)(=O)N2CCC2)nc(SCc2cccc(F)c2F)n1)[C@@H](O)CO | 86.8% (inactive) | 
c1ccc(-c2csc(N3CCOCC3)n2)cc1 | 79.3% (inactive) | 
COc1ccc(C(=O)NCc2cc(C(C)C)no2)cc1OC1CCN(C)CC1 | 66.5% (inactive) | 
N#Cc1cccc(-c2nc(-c3cccnc3)no2)c1 | 73.7% [at 17.3 µM] (inactive) | 
O=C(O)Cc1ccc2oc(-c3ccc(NC(=O)/C=C/c4ccc(Br)cc4)c(F)c3)nc2c1 | 77.9% (inactive) | 
CC(=O)NCCCCCC(=O)O | 107% (inactive) | 
CCC(C)(C)C1CCc2c(sc(NC(=O)c3ccc(Br)cc3)c2C#N)C1 (centres undefined) | 114% (inactive) | 
C[C@@H]([C@@H](O)c1ccc(O)cc1)N1CCC(O)(c2ccccc2)CC1 | 52.8% (inactive) | 
O=C1N=C(N2CCOCC2)CN1c1ccc(Cl)cc1 | 66.2% (inactive) | 
CCCCS(=O)(=O)NC(Cc1ccc(OCCCCC2CCNCC2)cc1)C(=O)O (centres undefined) | 81% (inactive) | 
O=c1c(-c2ccccc2)c1-c1ccccc1 |  | 23.7 µM (active)

— PubChem BioAssay (NCATS)
